Several values for one entry are separate records, joined by “and”; a condition that tells them apart may be missing. Equal entries are not always repeated. Inconclusive results are not listed. A structure can be active in one record and inactive in another. Activity calls are given as the source filed them.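 How the source made its calls, unless noted: active means thallium flux through the channel raised or lowered by more than 3 SD from vehicle-only wells, actives on both sides; inactive means the rest.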
Legend:
F380Y/beta1 = assay: modulators of BK channel variants, profiling panel, selectivity assay, cell-based, U2OS BacMam, thallium flux, beta subunits (AID 1259406); settings: at 30 µM;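 further: initial slope of Thallos dye fluorescence rise after thallium is added; log ratio against the mean of 0.3% DMSO vehicle wells on the same plate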
F380Y/beta4 = assay: as above; settings: at 30 µM
R275C/beta4 = assay: as above; settings: at 30 µM
R275C/Slo1WT/beta2 = assay: as above; settings: at 30 µM
[1] = test system: Aerobactin synthetase IucA (Klebsiella pneumoniae); assay: IucA aerobactin synthetase inhibitors, biochemical, Tocris library, absorbance (AID 1345561; call rule not given here;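 further: 100% = enzyme without compound and 0% = no enzyme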); settings: purified IucA enzyme assay, absorbance (OD) read-out; stronger effect = lower value;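 tested at 8 µM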
[2] = growth inhibition of DIPG glioma cells, dose response, cell-based, SU-DIPG-XVII, MIPE5.0, CellTiter-Glo, qHTS (AID 1347060; cut-off not given, nearly all actives have AC50 up to about 26 µM;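 on AC50: cells exposed to compound for 48 hours before viability readout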); settings: SU-DIPG-XVII viability, CellTiter-Glo ATP luminescence
[3] = growth inhibition of DIPG glioma cells, dose response, cell-based, SU-DIPG-XIII, MIPE4.0, CellTiter-Glo, qHTS (AID 1347061; cut-off not given, nearly all actives have AC50 up to about 37 µM;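 further: cells exposed to compound for 48 hours before readout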); settings: SU-DIPG-XIII viability, CellTiter-Glo ATP luminescence
[4] = growth inhibition of DIPG glioma cells, dose response, cell-based, JHH-DIPG-1, MIPE4.0, CellTiter-Glo, qHTS (AID 1347062; cut-off not given, nearly all actives have AC50 up to about 27 µM); settings: JHH-DIPG-1 viability, CellTiter-Glo ATP luminescence
[5] = growth inhibition of DIPG glioma cells, dose response, cell-based, SU-DIPG-XIII, MIPE5.0, CellTiter-Glo, qHTS (AID 1347064; cut-off not given, nearly all actives have AC50 up to about 23 µM); settings: SU-DIPG-XIII viability, CellTiter-Glo ATP luminescence
[6] = viability loss in pontine glioma line – cell-based, SU-DIPG-XXV, MIPE5.0, CellTiter-Glo, qHTS, dose response (AID 1347065; cut-off not given, nearly all actives have AC50 up to about 26 µM;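 further: cells exposed to compound for 48 hours before ATP readout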); settings: CellTiter-Glo ATP luminescence
[7] = SU-DIPG-VI glioma cell viability, MIPE4.0 library, CellTiter-Glo luminescence, qHTS (AID 1347066; cut-off not given, nearly all actives have AC50 up to about 30 µM;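 further: cells exposed to compound for 48 hours before readout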); settings: CellTiter-Glo ATP luminescence
[8] = JHH-DIPG-1 glioma cell viability, MIPE5.0 library, CellTiter-Glo luminescence, qHTS (AID 1347067; cut-off not given, nearly all actives have AC50 up to about 26 µM;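 further: cells exposed to compound for 48 hours before readout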); settings: JHH-DIPG-1 glioma viability, CellTiter-Glo ATP luminescence
[9] = SU-DIPG-XXV glioma cell viability, MIPE5.0 library, qHTS (AID 1347068; cut-off not given, nearly all actives have IC50 up to about 30 µM)
[10] = biological target: ATP-dependent translocase ABCB1 (Homo sapiens) (UniProt P08183); assay: MDR1 (ABCB1) efflux transporter inhibition, cell-based (AID 377; in the data active means fluorescence slope change above about 50%); settings: MDR1-expressing cells, fluorescent substrate accumulation slope; stronger effect = higher value; concentration not given here
[11] = growth inhibition of DIPG glioma cells, dose response, cell-based, SU-DIPG-IV, MIPE4.0, CellTiter-Glo, qHTS (AID 1347063; cut-off not given, nearly all actives have AC50 up to about 30 µM;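 further: compound exposure lasted 48 hours before the viability readout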); settings: SU-DIPG-IV viability, CellTiter-Glo ATP luminescence
[12] = reducers of polyQ inclusions in PC12 cells, cell-based, NGF-treated PC12, GFPQ80 (AID 1614); settings: PC12 NGF-treated GFP-polyQ80 inclusion reduction;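 further: lower means fewer inclusions and 0 means no inclusions at all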

Sequence of ATP-dependent translocase ABCB1 (Homo sapiens) (P08183 whole entry, looked up): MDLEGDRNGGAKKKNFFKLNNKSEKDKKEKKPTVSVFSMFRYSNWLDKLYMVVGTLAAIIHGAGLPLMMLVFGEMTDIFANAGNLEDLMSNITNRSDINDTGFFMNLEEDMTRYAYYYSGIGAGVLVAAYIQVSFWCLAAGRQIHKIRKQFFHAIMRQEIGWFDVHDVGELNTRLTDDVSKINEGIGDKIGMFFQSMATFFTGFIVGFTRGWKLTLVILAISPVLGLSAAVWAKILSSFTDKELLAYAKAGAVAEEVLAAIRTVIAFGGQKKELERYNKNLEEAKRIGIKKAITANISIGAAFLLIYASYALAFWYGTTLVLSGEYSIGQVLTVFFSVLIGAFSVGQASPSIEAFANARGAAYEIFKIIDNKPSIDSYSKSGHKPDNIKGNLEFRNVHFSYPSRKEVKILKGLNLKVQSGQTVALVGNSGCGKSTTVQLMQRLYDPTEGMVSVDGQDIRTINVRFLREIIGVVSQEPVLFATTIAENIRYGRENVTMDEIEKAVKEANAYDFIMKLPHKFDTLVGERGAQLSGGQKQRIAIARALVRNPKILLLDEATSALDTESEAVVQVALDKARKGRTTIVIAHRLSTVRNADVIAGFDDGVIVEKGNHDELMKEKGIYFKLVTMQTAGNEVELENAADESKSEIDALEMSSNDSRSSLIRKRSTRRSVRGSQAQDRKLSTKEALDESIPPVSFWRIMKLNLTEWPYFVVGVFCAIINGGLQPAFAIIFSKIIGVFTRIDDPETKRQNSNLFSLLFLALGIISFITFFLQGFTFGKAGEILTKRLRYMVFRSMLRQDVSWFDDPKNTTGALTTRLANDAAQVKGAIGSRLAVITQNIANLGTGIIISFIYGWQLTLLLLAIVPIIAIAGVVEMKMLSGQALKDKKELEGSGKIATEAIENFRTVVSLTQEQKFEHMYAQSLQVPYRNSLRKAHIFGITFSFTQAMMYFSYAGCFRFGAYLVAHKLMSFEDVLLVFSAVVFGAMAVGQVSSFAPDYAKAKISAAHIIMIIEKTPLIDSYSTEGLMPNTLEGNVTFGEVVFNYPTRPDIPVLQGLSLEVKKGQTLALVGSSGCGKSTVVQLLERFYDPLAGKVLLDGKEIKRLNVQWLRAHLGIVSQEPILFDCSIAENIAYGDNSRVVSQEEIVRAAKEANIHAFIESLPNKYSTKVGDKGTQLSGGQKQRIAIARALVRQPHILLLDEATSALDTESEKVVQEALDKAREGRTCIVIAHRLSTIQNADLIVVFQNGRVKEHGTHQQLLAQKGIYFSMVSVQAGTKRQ

CC(C)n1c(/C=C/[C@@H](O)C[C@@H](O)CC(=O)O)c(-c2ccc(F)cc2)c2ccccc21
inactive: log fold change Tl+ flux (F380Y/beta1) 0.0905 | log fold change Tl+ flux (F380Y/beta4) 8.3e-05 | log fold change Tl+ flux (R275C/beta4) 0.103 | log fold change Tl+ flux (R275C/Slo1WT/beta2) 0.0615

O=S(=O)(c1cccc2cnccc12)N1CCCNCC1
inactive: remaining activity [1] 109% | outcome [2] | outcome [3] | outcome [4] | outcome [5] | outcome [6] | outcome [7] | outcome [8] | outcome [9]

COc1ccc(-c2nc3ccc(C4=NNC(=O)CC4C)cc3[nH]2)cc1 (stereo unspecified)
active: AC50 [2] 16.6 µM
inactive: outcome [3] | outcome [4] | outcome [7]

CC(C)(C)CC(C)(C)c1ccc(OCCOCC[N+](C)(C)Cc2ccccc2)cc1
active: fluorescence slope change [10] 152%

O=C(O)CCn1c2c(c3ccccc31)C[C@H](NS(=O)(=O)c1ccc(F)cc1)CC2
inactive: outcome [2] | outcome [3] | outcome [4] | outcome [6] | outcome [7] | outcome [8] | outcome [9]

Clc1ccccc1CN1CCc2sccc2C1
active: log fold change Tl+ flux (F380Y/beta1) -0.0989 | log fold change Tl+ flux (F380Y/beta4) -0.152
inactive: outcome [2] | outcome [3] | outcome [4] | outcome [5] | outcome [6] | outcome [7] | outcome [8] | outcome [9] | log fold change Tl+ flux (R275C/beta4) -0.0465 | log fold change Tl+ flux (R275C/Slo1WT/beta2) 0.00594

O=C(O)COCCN1CCN(C(c2ccccc2)c2ccc(Cl)cc2)CC1 (stereo unspecified)
inactive: fluorescence slope change [10] 28.7% | remaining activity [1] 109% | outcome [3] | outcome [4] | outcome [11] | outcome [7] | log fold change Tl+ flux (F380Y/beta1) 0.0627 | log fold change Tl+ flux (F380Y/beta4) 0.0511 | log fold change Tl+ flux (R275C/beta4) 0.0338 | log fold change Tl+ flux (R275C/Slo1WT/beta2) -0.0639

Cc1ccc(/C(=C\CN2CCCC2)c2ccccn2)cc1
active: fluorescence slope change [10] 91.4%
2: inclusion score [12]
inactive: remaining activity [1] 77.2%

CC1(C)[C@H](C(=O)O)N2C(=O)C[C@H]2S1(=O)=O
inactive: outcome [4] | outcome [11] | outcome [7]

CC(C)(C)c1ccc(C(O)CCCN2CCC(C(O)(c3ccccc3)c3ccccc3)CC2)cc1 (stereo unspecified)
active: fluorescence slope change [10] 182%

CN1[C@@H]2CC(OC(=O)[C@H](CO)c3ccccc3)C[C@H]1[C@@H]1O[C@@H]12 (stereo partly specified)
inactive: remaining activity [1] 104%

O=C(O)c1cn(C2CC2)c2cc(N3CCNCC3)c(F)cc2c1=O
inactive: outcome [2] | outcome [3] | outcome [4] | outcome [5] | outcome [6] | outcome [7] | outcome [8] | outcome [9]
2: inclusion score [12]
active: fluorescence slope change [10] 54.5%

O=C(NCC1CCCCN1)c1cc(OCC(F)(F)F)ccc1OCC(F)(F)F (stereo unspecified)
inactive: remaining activity [1] 117% | outcome [2] | outcome [3] | outcome [5] | outcome [6] | outcome [7] | outcome [8] | outcome [9]

C[N+]1(C)CCC(OC(=O)C(O)(c2ccccc2)C2CCCC2)C1 (stereo unspecified)
0.0815 (active) and 0.0504 (inactive): log fold change Tl+ flux (R275C/Slo1WT/beta2)
inactive: log fold change Tl+ flux (F380Y/beta1) 0.0124 and -0.000209 | log fold change Tl+ flux (F380Y/beta4) -0.00589 and 0.00112 | log fold change Tl+ flux (R275C/beta4) 0.0451 and -0.0272

CC(C)c1c(C(=O)Nc2ccccc2)c(-c2ccccc2)c(-c2ccc(F)cc2)n1CC[C@@H](O)C[C@@H](O)CC(=O)O
inactive: outcome [5] | outcome [9]

NCCCC(O)(P(=O)(O)O)P(=O)(O)O
inactive: outcome [2] | outcome [3] | outcome [4] | outcome [5] | outcome [6] | outcome [8] | outcome [9]

— PubChem BioAssay
